In PubChem BioAssay (NCI):
This is part of a sample that, as a whole, favours compounds with a hit. Of some 83,000 tested, about 20% had one in any assay.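 Negative percent growth values reflect cell death: -40 means 40% of the cells present at the start died, and -100 means all died.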 The source made the active and inactive calls. The calls were made as follows: active = growth percent below 10; inactive = the rest.

system: MDA-MB-435 melanoma; assay: NCI-60 one-dose screen, 48 h (100 = growth as untreated, 0 = no growth, -100 = all killed); settings: 10 µM unless noted

Row | Structure (SMILES) | growth
1 | O=S(=O)(c1ccccc1)N1CCCN(c2nc(-c3ccccc3)nc3nc(-c4ccccc4)oc23)CC1 | 102% (inactive)
2 | Clc1ccc(-c2cn3ccsc3n2)c(Cl)c1Cl | 96.6% (inactive)
3 | O=C(CN1C(=O)/C(=C/c2ccco2)SC1=S)NCCc1c[nH]c2ccc(F)cc12 | 104% (inactive)
4 | COc1cc(C2C3=C(COC3=O)N(CCO)c3cc4c(cc32)OCCO4)cc(OC)c1OC (stereo not given) | -32.8% (active)
5 | N/C(=N\c1nc2ccccc2s1)NC(=NC1CCCCC1)NC1CCCCC1 | -33.7% (active)
6 | CC(O)c1ncc(/C=C2\SC(=S)N(Cc3ccccc3)C2=O)s1 (stereo not given) | 80.5% (inactive)
7 | COc1ccc2nc3ccccc3c(NCc3ccc(F)cc3)c2c1 | 23.9% (inactive)
8 | COc1cc(-c2cc(-c3ccc(Nc4ncnc5cc(Cl)ccc45)cc3)nc(N3CCN(C)CC3)n2)cc(OC)c1OC | 102% (inactive)
9 | O=C(Nc1cccnc1Nc1ccc(Cl)cc1)c1cn(Cc2ccc(F)cc2)nn1 | 97.2% (inactive)
10 | N#Cc1c(NC(=O)c2cccs2)[n+]([O-])c2ccc(Cl)cc2[n+]1[O-] | 89.2% (inactive)
11 | CCOC(=O)/C=C/c1c(C)[nH]c(=O)[nH]c1=O | 109% (inactive)
12 | COc1ccc(C2C3=C(COC3=O)N(CCO)c3cc4c(cc32)OCCO4)cc1OC (stereo not given) | -44.1% (active)
13 | CN1CCN(c2ccc3c(c2)nc(NNC(=O)c2cnccn2)c2cccn23)CC1 | 32.6% (inactive)
14 | C=CCOC(=O)C1=C(C)NC(=O)NC1c1c(Cl)n(C)c2ccccc12 (stereo not given) | 103% (inactive)
15 | COc1ccc(Cl)cc1Nc1nc(C(F)(F)F)ccc1C(=O)N/N=C/c1ccccc1Cl | 26.9% (inactive)
16 | N#Cc1c(-c2ccccc2)nc2c(c(-c3ccccc3)nn2-c2ccccc2)c1-c1ccc(N2CCOCC2)cc1 | 90.5% (inactive)
17 | O=C(CCCCCCCCC(=O)N/N=C\c1cc(Cl)ccc1O)N/N=C\c1cc(Cl)ccc1O | 38.1% (inactive)
18 | CC12CCC(/C(=C/NNc3ccc([N+](=O)[O-])cc3[N+](=O)[O-])C1=O)C2(C)C (stereo not given) | 70.5% (inactive)
19 | Nc1ccc([N+](=O)[O-])cc1N=C/C=C/c1ccccc1 | 5.57% (active)
20 | CC1CN=C(c2cccc(-c3ccc(-c4ccccc4)o3)c2)N1 (stereo not given) | -75.8% (active)

Row | Structure (SMILES) | growth
21 | CCCCc1oc2ccccc2c1C(=O)c1ccc(O)cc1 | 52.2% (inactive)
22 | Cc1cc2oc(=O)cc(CP(=O)(O)O)c2cc1O | 99.9% (inactive)
23 | CCOC(=O)C1=C(C)N=C2SC=C(c3ccccc3)N2[C@H]1c1cn[nH]c1-c1ccc(Cl)cc1 | 49.4% (inactive)
24 | CCN1C(=S)N(CC)C2C1NC(=S)N2/N=C/C=C/c1ccccc1OC (stereo not given) | -42.8% (active)
25 | CC(=O)N/C(=C1/OC(C(O)C(O)C(O)CO)CN1C)[P+](c1ccccc1)(c1ccccc1)c1ccccc1 (stereo not given) | 103% (inactive)
26 | CCn1cc(C(=O)N/N=C/c2ccc(Br)cc2)c(=O)c2cc(F)c(N3CCNC(C)C3)c(F)c21 (stereo not given) | 16.7% (inactive)
27 | CCNc1nc(-c2ccc(F)cc2)c(C#N)c(=O)n1C | 75.2% (inactive)
28 | C(/C=C/c1ccccc1)=Nc1ccc(CCc2ccc(N=C/C=C/c3ccccc3)cc2)cc1 | 115% (inactive)
29 | O=C(N/N=C/c1ccc([N+](=O)[O-])cc1)c1ccc2nc(-c3ccc(Cl)cc3)[nH]c2c1 | 47.6% (inactive)
30 | Fc1ccc(CNc2c3ccccc3nc3ccccc23)cc1 | 34.8% (inactive)
31 | O=C(CSc1nnc2sc(Nc3cccc(Cl)c3)nn12)c1ccc(F)cc1 | 100% (inactive)
32 | Cn1c(=O)c2c(nc(NC3=NS(=O)(=O)c4ccccc43)n2Cc2ccccc2)n(C)c1=O | 101% (inactive)
33 | O=c1nc(Nc2nc3ccccc3s2)[nH]c(=O)c2ccccc12 | 99.9% (inactive)
34 | c1ccc2cc(Cn3c[n+](Cc4ccc5ccccc5c4)c4ccccc43)ccc2c1 | -52.6% (active)
35 | Cc1[nH]c(/C=C/C(=O)c2ccc(C(F)(F)F)c(F)c2)c(C)c1C(=O)NCC(C)C | 103% (inactive)
36 | O=C(Nc1cccc(NC(=O)C2CCCCC2)c1)c1ccccn1 | 102% (inactive)
37 | CCOC(=O)c1c2c(n3ccccc13)C(=O)c1ncccc1C2=O | 39.8% (inactive)
38 | COc1ccc(C(c2cc(OC)c(OC)c(OC)c2)N2CCN(Cc3ccccc3)CC2)cc1 (stereo not given) | -32.2% (active)
39 | CN(C)c1ccc(/C=C2/C=C(c3ccccc3)OC2=O)cc1 | 21.7% (inactive)
40 | C#CC#CC#CC#CC#CC#CC#CC#CCC1OCC(COC(=O)O[C@@H](C(=O)O[C@H]2C[C@@]3(O)[C@@H](OC(=O)c4ccccc4)[C@@H]4[C@]5(OC(C)=O)CO[C@@H]5C[C@H](O)[C@@]4(C)C(=O)[C@H](OC(C)=O)C(=C2C)C3(C)C)[C@@H](NC(=O)c2ccccc2)c2ccccc2)O1 (stereo not given in full) | -73.5% (active)
